The whole screen tested about 320,000 compounds, of which about 22,000 (6.9%) were called active. About 27% were inconclusive and are not listed. Only a selection was taken, and actives are over-represented in it overall. Unmarked numbers belong to inactive results. Calls come from the whole dose curve; as a rule, active = well fitted inhibition curve with a large enough effect; inconclusive = small, poorly fitted or top-dose-only effect, or another doubt; inactive = no such curve, though single readings can be large or run the other way.
% is set by controls: 0 for no effect and ±100 for the full control effect; potency is the fitted concentration of half-maximal effect.

This assay is described as follows: Primary qHTS for delayed death inhibitors of the malarial parasite plastid, 96 hour incubation. Conditions: P. falciparum luciferase reporter growth; series mostly up to 28.7 µM; activity change, negative = inhibition: at the top concentration. The gist of the method:
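Readout is luminescence from an integrated firefly luciferase in P. falciparum. Red cells, 2% hematocrit and 0.05% parasitemia final, were cultured with compound through two parasite generations (96 hours) at 37 C, 5% CO2.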
For `O=C1/C(=C/c2cccs2)SC(=S)N1C1CCS(=O)(=O)C1` (stereo not given), the “activity change, negative = inhibition” value is -41.9%. Same read-out and setting: then `COC(=O)c1sccc1NC(=O)COc1ccc(Cl)cc1`, with 8.06%.

Turning to `O=C(Nc1ccc(S(=O)(=O)Nc2ncccn2)cc1)C12CC3CC(CC(C3)C1)C2`, the “activity change, negative = inhibition” value was 45.4%. Still for that read-out and setting: then `CCc1noc(C)c1C(=O)NNC(=O)c1ccc(F)cc1`, with 12.7%. On the same count and under the same terms, then `CC(=O)c1ccc(N2Cc3ccccc3C2)cc1`, with 15.6%. The same measure, in the same setting: then `O=S(=O)(Nc1ccccc1Cl)c1cccc2nsnc12`, with -16.2%.

For the compound `CC(C)c1cc(CN2CCOCC2)cc(C(C)C)c1O`, the Potency was 10.4 µM (active). On to `COc1ccc(NC(=O)CS(=O)(=O)c2ccccc2)cc1`, for which the “activity change, negative = inhibition” value was 0.182%. Still for that read-out and setting: with `COc1ccc(C2C(C(=O)N3CCN(c4ccc(OC)cc4)CC3)c3ccccc3C(=O)N2C)cc1` (stereo not given) the figure was 3.2%.

With `CC(=O)N[C@@H](C)C(=O)N1CCC(n2nccc2NC(=O)CCCc2ccccc2)CC1`, the “activity change, negative = inhibition” value was -4.67%. As to `O=C1N=C(N2CCOCC2)S/C1=C\C=C/c1ccccc1`, the “activity change, negative = inhibition” value is 56.5%. Consider `CSCCC1NC2(C(=O)Nc3ccc(Cl)cc32)[C@@H]2C(=O)N(C3CCCC3)C(=O)[C@H]12` (stereo not given in full), for which the Potency was 11.7 µM (active).

Take `O=C(NCCN1CCN(C(=O)c2cccc([N+](=O)[O-])c2)CC1)C(=O)NCc1ccc(Cl)cc1`: the “activity change, negative = inhibition” value was -0.891%. The same measure, in the same setting: then `CC(=O)Nc1ccc(S(=O)(=O)N2CCN(S(=O)(=O)c3cccs3)CC2)cc1`, with -14.8%. Still for that read-out and setting: then `CCCN1CCN(CCCNC(=O)CN2C(=O)COc3ccccc32)CC1`, with 4.84%. On to `CC(C)C(NS(=O)(=O)c1cccs1)C(=O)Nc1nc(C(C)(C)C)cs1` (stereo not given), for which the Potency was 13.1 µM (active). In the case of `COC(=O)c1ccccc1NC(=O)CSc1nc2c(c(=O)[nH]1)CCC2`, the “activity change, negative = inhibition” value was 60.5%. Take `O=C(Nc1ccccc1C(=O)NCCCn1ccnc1)c1ccc(Cl)cc1Cl`: the “activity change, negative = inhibition” value was -16.7%. For the compound `COCCCNC(=S)N1CCN(c2nc(-c3cccc(OC)c3)cs2)CC1`, the “activity change, negative = inhibition” value is 10.2%.

Turning to `CCOc1cc(C(=O)O)ccc1OCCOc1ccccc1`, the “activity change, negative = inhibition” value is 10.2%. On to `NCCCCCC(=O)N/N=C/c1ccc2nccnc2c1`, for which the “activity change, negative = inhibition” value is 0.751%.

Take `c1ccc2cc(CCCc3cc4ccccc4cn3)ncc2c1`: the “activity change, negative = inhibition” value is 33.1%. In the case of `COc1ccc(C2CC(c3ccccc3)=NN2C(=O)COC(=O)COc2ccccc2)cc1` (stereo not given), the “activity change, negative = inhibition” value is 23.8%.

Regarding `CNC(=O)c1ccsc1NC(=O)c1ccc(S(=O)(=O)N2CCc3ccccc32)cc1`, the Potency was 11.7 µM (active).

Regarding `CCOc1ccccc1Nc1ccc2nonc2c1[N+](=O)[O-]`, the “activity change, negative = inhibition” value was 17.1%. The same measure, in the same setting: with `Cc1cc(C)nc(SCc2ccccc2C#N)n1` the figure was 103%; with `O=C(/C=C/c1cccc(C(F)(F)F)c1)N1CCN(c2ccccn2)CC1`, 12.2%. In the case of `COC(=O)c1ccc(CNC(=O)C2CCC(=O)N(Cc3ccccn3)C2)cc1` (stereo not given), the “activity change, negative = inhibition” value was 238%. The same measure, in the same setting: with `CCC1S/C(=N/N=C/c2ccco2)NC1=O` (stereo not given) the figure was 3.41%; with `Nc1ncc(CN2CCCC(C(=O)Nc3ccc(-c4ccco4)cc3)C2)cn1` (stereo not given), 58.2%; with `CCc1cccc(NC(=O)COC(=O)C2CCN(c3ccc(C(F)(F)F)cn3)CC2)c1`, 0%. Still for that read-out and setting: with `Cc1ccc(-n2c(SCC(=O)NCCC3=CCCCC3)nc3n[nH]c(C)c3c2=N)cc1Cl` the figure was -13.5%.

`Cn1c(=NC(=O)c2cnccn2)sc2ccccc21`: the Potency is 11.7 µM (active).

In the case of `COc1ccc(-c2nc3c(s2)CCc2onc(-c4ccc(OC)cc4)c2-3)cc1`, the “activity change, negative = inhibition” value is 12.4%. For `CC(C)Oc1ccc(CCc2n[nH]c(=S)n2Cc2ccccc2)cc1`, the Potency is 2.08 µM (active). As for `CCOC(=O)c1ccccc1NS(=O)(=O)c1c(C)nc2sccn2c1=O`, the Potency is 14.7 µM (active). With `COc1ccc(C(=O)CN(C(=O)c2ccc(Cl)cc2)N2C(=O)c3ccccc3C2=O)cc1`, the “activity change, negative = inhibition” value is -5.05%. `O=C(NC(Cc1ccc(O)cc1)C(=O)O)/C(=C/c1ccccc1)NC(=O)c1ccccc1` (stereo not given): the Potency was 11.7 µM (active).

For the compound `COc1ccc(N2CCN(C3CCCCC3NS(=O)(=O)c3ccccc3)CC2)cc1` (stereo not given), the “activity change, negative = inhibition” value is 19.5%.

As for `Cc1cccc(Cn2c(SCCO)nc3c2c(=O)n(C)c(=O)n3C)c1`, the “activity change, negative = inhibition” value is -16.9%. On the same count and under the same terms, then `COc1cc(OC)cc(/C(N)=N/O)c1`, with 110%; and `COc1cccc(-c2noc(C3CCCN(C(=O)c4ccc(F)cc4)C3)n2)c1` (stereo not given), with 84%. Regarding `CCOC(=O)C1CCCN(C(=O)/C=C/c2ccc(OC)cc2)C1` (stereo not given), the “activity change, negative = inhibition” value was 35.4%. The same measure, in the same setting: then `Cc1ccc(CC2CC(=O)N(c3cc(C)ccc3C)C2=O)cc1` (stereo not given), with -18.3%.

For `Cc1ccc(NC(=O)CN2CCc3ccccc3C2)cc1C`, the “activity change, negative = inhibition” value was -4.43%. On the same count and under the same terms, then `O=C(COc1ccc2ccc(=O)oc2c1)NCC(O)c1ccccc1` (stereo not given), with -26.5%. On to `O=C(NCc1cccnc1)Nc1ccccc1F`, for which the “activity change, negative = inhibition” value was 2.75%. Take `CN1CCC(CN)(N2CCN(c3ccccc3)CC2)CC1`: the Potency was 11.7 µM (active). For `COc1ccc2c3c(c(=O)oc2c1)C1O[C@](CCCCN2C(=O)c4ccccc4C2=O)(Cc2c1ccc1ccccc21)O3`, the activity change, negative = inhibition was 49.1% [at 5.75 µM]. On the same count and under the same terms, then `O=C(Nc1ccccc1F)c1ccc(S(=O)(=O)N2CCCCCC2)cc1`, with 1.93%; and `Cc1ccsc1C(=O)N[C@@H](C)c1nnc2ccccn12`, with 7.17%. For the compound `Cc1csc(/N=C/N(C)C)c1C#N`, the “activity change, negative = inhibition” value was 26.6%. Still for that read-out and setting: with `COC(=O)C1CCN(C(=O)c2ccc3oc(Cc4ccc(Cl)cc4)nc3c2)CC1` the figure was 1.63%. On the same count and under the same terms, then `O=C(Cc1cccs1)NCc1cccc(C(F)(F)F)c1`, with 12.6%; and `CNCC(O)CN1CCN(c2ccccc2OC)CC1` (stereo not given), with 23.6%. Regarding `COC(=O)C1C(=O)NCC1c1ccc(C)cc1` (stereo not given), the “activity change, negative = inhibition” value is 9.9%. Same read-out and setting: with `Cc1ccccc1NC(=O)CCNS(=O)(=O)c1ccc2[nH]c(=O)oc2c1` the figure was -22.6%.

In the case of `COc1cccc2cc(-c3cc(=O)oc4cc(C)c(O)cc34)oc12`, the Potency is 13.1 µM (active).

`CS(=O)(=O)c1ccccc1C(=O)Nc1ccc2sccc2c1`: the “activity change, negative = inhibition” value was 35.9%. Turning to `COC(=O)N/N=C/c1c[n+]([O-])c2ccccc2[n+]1[O-]`, the “activity change, negative = inhibition” value was 5.91%. Still for that read-out and setting: with `CC(OC(=O)CCCOc1ccccc1)C(=O)Nc1ccc(Cl)cn1` (stereo not given) the figure was 0.813%; with `O=C(c1cccc([N+](=O)[O-])c1)N1CCN(Cc2ccccc2)CC1`, -4.42%; with `CCCCNC(=O)CN1C(=O)NC(Cc2ccccc2)(Cc2ccccc2)C1=O`, 7.91%. Same read-out and setting: then `O=S(=O)(NC1CC1)c1ccc(F)c(F)c1`, with 48.9%. For `COc1ccc(N2CCC(N3CCN(C)C(CCO)C3)CC2)cc1` (stereo not given), the Potency was 14.7 µM (active). For the compound `COc1cccc(NC(=O)C2CCCN(c3ncnc4c3nc3n4CCCCC3)C2)c1` (stereo not given), the Potency is 8.28 µM (active). Regarding `O=C(c1ccc(F)c(S(=O)(=O)N2CCOCC2)c1)N(CCc1ccccc1)Cc1ccccc1`, the Potency was 2.62 µM (active). Still for that read-out and setting: then `CCCNC(=O)OC[C@H]1O[C@H](CCO/N=C/[C@@H](NS(=O)(=O)c2ccc(C)cc2)[C@H](C)/C=C/CC(=O)OC)C=C[C@@H]1Oc1ccc(OC)cc1`, with 7.38 µM (active). `Cc1cccc(C(=O)N2CCN(S(=O)(=O)N3CCCCC3)CC2)c1`: the “activity change, negative = inhibition” value is 30.2%. On the same count and under the same terms, with `Cc1ccc(S(=O)(=O)N(C)c2ccc(OCC(=O)OCC(=O)N(CC#N)c3ccccc3)cc2)cc1` the figure was 1.77%.

Regarding `CC(C)C(=O)Nc1ccc2c(c1)oc1ccccc12`, the “activity change, negative = inhibition” value is -9.01%.

Turning to `Cc1cccc(N2CC(C)Cn3c2nc2c3c(=O)n(CC(=O)OCc3ccccc3)c(=O)n2C)c1` (stereo not given), the Potency is 11.7 µM (active). As to `Cc1ccc(NC(=O)CCCNC(=O)c2ccc(Cl)cc2)cc1S(=O)(=O)N1CCCCC1`, the “activity change, negative = inhibition” value was 29.9%. In the case of `O=C(Nc1nnc(C2CC2)s1)c1ccccn1`, the Potency is 10.4 µM (active). `COc1cccc(N2C(=O)CN(Cc3ccccc3)C2=S)c1`: the Potency is 1.31 µM (active).

For the compound `Cn1cnc2c1c(=O)n(Cc1c(Cl)cccc1Cl)c(=O)n2C`, the “activity change, negative = inhibition” value is -6.67%. On to `OC(CNCc1ccc2c(c1)OCO2)COc1ccccc1` (stereo not given), for which the “activity change, negative = inhibition” value was -21.4%. Turning to `C/C=C/c1ccc(OCC(=O)OCC(=O)Nc2c(C)nn(-c3ccccc3)c2C)c(OC)c1`, the “activity change, negative = inhibition” value is 9.93%. With `Cc1ccc(NC(=O)CCN2CCc3ccccc3C2)cc1`, the “activity change, negative = inhibition” value is -12.6%. For the compound `Cc1ccccc1-n1c(C)cc(/C=C2\NC(=O)NC2=O)c1C`, the “activity change, negative = inhibition” value is 110%. For `COc1ccc(SC[C@H](Cc2ccccc2)N2CCN(CCc3ccccc3)CCC2=O)cc1`, the Potency was 4.65 µM (active). With `CC(C)(CNC(=O)CNC(=O)C1CCCCC1)N1CCOCC1`, the “activity change, negative = inhibition” value is -41.7%. Same read-out and setting: then `COc1ccc(S(=O)(=O)N2CCCC(C(=O)Nc3ccc(NC(=O)c4ccccn4)cc3)C2)cc1` (stereo not given), with 17%. Turning to `Cc1cc(C)cc(N(CCC#N)C(=O)CN2C(=O)NC3(CCCC3)C2=O)c1`, the “activity change, negative = inhibition” value is 13.1%. For `COCC(=O)N1CCc2ccc(NC(=O)c3ccccc3Cl)cc2C1`, the “activity change, negative = inhibition” value is -37.8%. On the same count and under the same terms, then `O=C(COC(=O)CNC(=O)C1CCCCC1)NCc1ccccc1`, with 24.4%; and `CC(C)(c1ccccc1)c1ccc(OCCN2CCCC2)cc1`, with 109%. On to `CC(Oc1cccc(Cl)c1)C(=O)Nc1ccc(S(=O)(=O)Nc2ncccn2)cc1` (stereo not given), for which the “activity change, negative = inhibition” value is 15.6%. The same measure, in the same setting: then `CCCN1C2CCCC1CC(NC(=O)c1cccc(OC)c1)C2` (stereo not given), with 1.92%; and `CC(C)(C)C(=O)Nc1c(Br)c(C2CC2)nn1-c1ccccc1`, with -2.14%; and `Clc1c(OCCCn2ccnc2)ccc2ccccc12`, with 203%.

Take `CC1=NN(C(=O)CCCc2ccccc2)C(O)(C(F)(F)F)C1` (stereo not given): the “activity change, negative = inhibition” value was -30.7%. `CCN(CCn1cccn1)C(=O)CC1C(=O)NCCN1Cc1cccc(OC)c1OC` (stereo not given): the “activity change, negative = inhibition” value is 11%.

Turning to `Cc1ccc(C)c(S(=O)(=O)N2CCN(CC(=O)Nc3ccc([N+](=O)[O-])cc3)CC2)c1`, the Potency is 10.4 µM (active).

Consider `CCOc1c(Nc2cccc(Cl)c2)c(=O)c1=O`, for which the Potency is 11.7 µM (active). `Cc1ccc2nc(S(=O)(=O)O)[nH]c2c1`: the “activity change, negative = inhibition” value is 20.9%. Take `COc1ccc(-c2nc(CCNC(=O)c3ccc(Br)o3)cs2)cc1`: the Potency is 8.28 µM (active). Regarding `O=C(C[n+]1ccccc1)N/N=C/c1ccc(O)cc1`, the “activity change, negative = inhibition” value is 27.5%. On the same count and under the same terms, with `CCCc1cc(=O)n2[nH]c(C)c(-c3ccc(Cl)cc3)c2n1` the figure was -3.91%; with `CCc1nn(CCCC(=O)Nc2ccc(C)c(C)c2)c(=O)c2cc3occc3n12`, 0.0935%.

The record behind these values is PubChem BioAssay AID504834 (National Center for Advancing Translational Sciences (NCATS), 2011).
